# BJeLR viability: MLPCN primary cell-based screen for lethality selective to Ras in HRASV12 cells; actives 0.17% (n = 300,000); BJeLR (HRASV12) viability, CellTiter-Glo ATP luminescence, 48 h; AID 1554, 2009; inhibition, % (test concentration not listed); in the data active = inhibition above about 50%
# Y pestis TopoI: Yersinia pestis topoisomerase I inhibitors, primary screen, biochemical, cleavage product accumulation, plate reader, single point. activity, % at 10 µM. AID 504884, 2011. DNA topoisomerase I (Yersinia pestis CO92). Y. pestis Topo-I cleavage product accumulation. actives 0.064% (n = 360,000); in the data active = activity above about 50%, passing the limit was not always enough
# SSB-PriA inh: inhibitors of Klebsiella pneumoniae PriA binding to SSB C-terminal tail, primary screen, biochemical, AlphaScreen; PriA–SSB C-terminal tail interaction (Klebsiella pneumoniae); AlphaScreen SSBct-PriA binding, biotinylated peptide; inhibition, % at 33 µM; actives 0.6% (n = 430,000); AID 1272365, 2023; in the data active = inhibition mostly above about 37%, no sharp cut-off; inactive = mostly below about 20%
# PrPC surface inh: inhibitors of human cell surface prion protein PrPC, primary screen, cell-based, TR-FRET; AID 720596, 2013; Major prion protein (Homo sapiens), P04156; inhibition, % at 13.8 µM; TR-FRET read-out; actives 0.43% (n = 370,000); in the data active = inhibition above about 24%
# PrP UTR inh: inhibition of PrP 5' UTR reporter expression. inhibition, % (test concentration not listed). cell-based PrP 5' UTR mRNA reporter, plate reader. actives 0.35% (n = 340,000); in the data active = inhibition above about 52%
# PfHsp40 rescue: rescue of yeast from PfHsp40 toxicity, primary screen, S. cerevisiae, ATP luminescence | S. cerevisiae expressing PfHsp40, growth rescue | growth rescue, % at 12.5 µM | actives 0.68% (n = 340,000); in the data active = growth rescue above about 28%, passing the limit was not always enough;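 note: yeast W303a lacking pdr1 and pdr3 grown in galactose medium; growth measured after three days at 30 °C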
# Hits are given with their value; - = inactive; . = no result shown; ! = not active in a repeat. Hits are enriched below; roughly 1.7% of the tested compounds scored in any of these assays.
SMILES,BJeLR viability,Y pestis TopoI,SSB-PriA inh,PrPC surface inh,PrP UTR inh,PfHsp40 rescue
Cc1ccc(S(=O)(=O)Nc2ccc3nc(-c4cccn4C)[nH]c3c2)cc1,-,-,88,-,-,-
CSC[C@@](C)(O)CNS(=O)(=O)c1cn(C)cn1,.,.,-,.,.,.
COc1cccc(C(=O)Nc2cc(C)nn2-c2nc3c(cnn3-c3cccc(C)c3C)c(=O)[nH]2)c1OC,.,.,94,.,.,.
CCNc1sc(C(=O)c2cccs2)c(N)c1-c1nc2ccccc2s1,-,-,54.8,-,-,-
Cc1cc(C(=O)N/N=C/c2cc(Br)cc([N+](=O)[O-])c2O)c2ccccc2n1,-,-,.,-,-,184.1
O=C(NN=C1CN2CCC1CC2)c1cc2ccccc2cc1O,.,.,-,.,.,.
CCOc1ccc(NC(=O)CN(C)C(=O)c2ccc(OCc3ccccc3)c(OC)c2)cc1OCC,-,-,42.4,-,-,-
COc1ccccc1-n1cc(-c2ccccc2)c2c(=S)nc[nH]c21,-,-,41.4,-,-,-
O=C(c1ccc2nc[nH]c2c1)N1CC(S(=O)(=O)c2ccc(Cl)cc2)C1,.,.,-,.,.,.
CCC(=NNC(=O)c1ccccc1O)c1c(C)[nH]n(-c2ccccc2)c1=O,.,.,-,.,.,.
CNS(=O)(=O)/C=C/c1ccccc1,-,-,-,-,-,-
Cc1cc(C(=O)CCl)c(C)n1CCc1ccc(F)cc1,-,-,-,-,-,-
Cc1c(Cl)cccc1NC(=S)NCCC(c1ccccc1)c1ccccc1,-,-,-,-,-,54.4
COc1ccc(Cl)cc1C(=O)N1CC(S(=O)(=O)CC(C)C)C1,.,.,-,.,.,.
C(=NNc1nc2ccccc2[nH]1)c1c[nH]c2ccccc12,.,.,50,.,.,.
O=C(c1ccccc1)c1ccc2ccccc2c1,.,-,-,-,-,-
c1ccc(-c2nc(-c3ccccn3)cs2)cc1,.,.,-,.,.,.
COC(=O)COc1ccc(-c2ccc(F)cc2)cc1C=O,-,-,-,-,-,63.0
CN(C)c1ccc(C=C2C=Cc3ccccc32)cc1,.,-,-,-,-,-
CCN1C(=O)CCc2cc(NC(=O)c3ccc(Cl)cc3Cl)ccc21,.,.,-,.,.,.
O=C(Nc1ccccc1)c1ccc(Br)c(S(=O)(=O)Nc2ccccn2)c1,-,-,-,-,-,48
c1ccc(-c2cccc(-c3ccccn3)n2)nc1,-,-,104.3,.,-,-
COc1ccccc1CCNC(=O)Cc1c(C)nc(SCc2ccc(F)cc2)[nH]c1=O,.,.,-,.,.,.
COc1ccc(CCC(=O)NCc2n[nH]c(=O)c3ccccc23)cc1,.,.,-,.,.,.
CCCN(CCC)C(=O)CN1C(=O)N(c2ccc(CC)cc2)C2CS(=O)(=O)CC21 (stereo not given),.,.,-,.,.,.
SMILES,BJeLR viability,Y pestis TopoI,SSB-PriA inh,PrPC surface inh,PrP UTR inh,PfHsp40 rescue
CC1(C)c2ccccc2-n2c1cc1oc(=O)cc(O)c1c2=O,-,-,-,-,-,60
CCC(C)Nc1c([N+](=O)[O-])cc(C(C)(C)C)cc1[N+](=O)[O-] (stereo not given),.,.,117,.,.,.
Cc1cc2cc(CNC(=O)NC3CCCCC3)ccc2[nH]1,-,-,53.5,-,-,-
N=c1c2c(n(Cc3ccc(Br)cc3)c3c1CCC3)CCCC2,-,-,-,-,-,-
CCCCN1C[C@@H](COCc2ccccc2)Oc2cccc(F)c2S1(=O)=O,.,.,.,-,.,.
O=C(Cc1ccccc1)CC(CC(=O)c1ccccc1)c1ccccc1 (stereo not given),.,56.2,.,-,.,.
CC(CNC(=O)COc1ccccc1)OC(=O)Nc1ccc(Cl)c(Cl)c1 (stereo not given),-,-,-,-,-,200
Cn1c(SCC(=O)NC2CCCCC2)nnc1-c1c[nH]c2ccccc12,.,.,-,.,.,.
O=C(NC(=S)NNC(=O)c1ccccc1O)c1cccnc1,-,-,61.9,-,-,-
F[B-](F)(F)c1cc2cc(Br)ccc2s1,.,-,-,.,-,186.2
Nc1ncnc2[nH]ncc12,.,.,-,.,.,.

# Compound activity: PubChem, several laboratories
